Among all 5,500 compounds or so, about 2,000 (36%) were called active. Roughly 18% stayed inconclusive and do not appear here. Rule as the data show it: active = normalized growth mostly below about 0.91 (no sharp cut-off); inconclusive = no clear call, values can overlap the other calls; inactive = mostly above about 0.92. The list shows a part of the results.
Experiment: chemical genetic growth profiling, strain panel (AID 1159580);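 also: tested at 20 µM; growth read once vehicle control cultures reached saturation at 30 °C; 1 = growth at the plate median or of vehicle wells; lower values mean less growth of the strain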
Conditions: growth OD

Measured: normalized growth

Cc1ccc2c(c1)C1(C)CCCC(C)(C(=O)O)C1CC2 (stereo unspecified)
inactive: S. cerevisiae deletion strains, locus YAL013W, strain DEP1, hits give low values 0.982 | S. cerevisiae deletion strains, locus YBR021W, strain FUR4, hits give low values 1.04 | S. cerevisiae deletion strains, locus YBR229C, strain ROT2, hits give low values 0.972 | S. cerevisiae deletion strains, locus YCL029C, strain bik1, hits give low values 0.998 | S. cerevisiae deletion strains, locus YDL035C, strain GPR1, hits give low values 0.99 | S. cerevisiae deletion strains, locus YDL074C, strain BRE1, hits give low values 0.951 | S. cerevisiae deletion strains, locus YDL101C, strain DUN1, hits give low values 0.975 | S. cerevisiae deletion strains, locus YDL134C, strain PPH21, hits give low values 0.992 | S. cerevisiae deletion strains, locus YDL185W, strain tfp1, hits give low values 0.95 | S. cerevisiae deletion strains, locus YDL192W, strain arf1, hits give low values 1 | S. cerevisiae deletion strains, locus YDR101C, strain arx1, hits give low values 1.01 | S. cerevisiae deletion strains, locus YDR150W, strain NUM1, hits give low values 0.992 | S. cerevisiae deletion strains, locus YDR162C, strain NBP2, hits give low values 0.907 | S. cerevisiae deletion strains, locus YDR318W, strain mcm21, hits give low values 1.02 | S. cerevisiae deletion strains, locus YDR388W, hits give low values 1.01 | S. cerevisiae deletion strains, locus YDR502C, strain sam2, hits give low values 0.984 | S. cerevisiae deletion strains, locus YEL061C, strain CIN8, hits give low values 0.993 | S. cerevisiae deletion strains, locus YER110C, hits give low values 0.991 | S. cerevisiae deletion strains, locus YER155C, strain BEM2, hits give low values 1.01 | S. cerevisiae deletion strains, locus YER167W, strain BCK2, hits give low values 1.01 | S. cerevisiae deletion strains, locus YGL078C, strain dbp3, hits give low values 0.96 | S. cerevisiae deletion strains, locus YGL086W, strain mad1, hits give low values 1.03 | S. cerevisiae deletion strains, locus YGL248W, strain PDE1, hits give low values 0.994 | S. cerevisiae deletion strains, locus YGR078C, strain PAC10, hits give low values 0.979 | S. cerevisiae deletion strains, locus YGR135W, strain pre9, hits give low values 0.96 | S. cerevisiae deletion strains, locus YGR229C, strain SMI1, hits give low values 0.979 | S. cerevisiae deletion strains, locus YGR252W, strain gcn5, hits give low values 1.06 | S. cerevisiae deletion strains, locus YHR030C, strain SLT2, hits give low values 1.02 | S. cerevisiae deletion strains, locus YHR079C, strain IRE1 (second series), hits give low values 1.01 | S. cerevisiae deletion strains, locus YHR094C, strain hxt1, hits give low values 0.996 | S. cerevisiae deletion strains, locus YHR129C, strain ARP1, hits give low values 1.01 | S. cerevisiae deletion strains, locus YHR200W, strain rpn10, hits give low values 1.01 | S. cerevisiae deletion strains, locus YIL066C, strain RNR3, hits give low values 0.994 | S. cerevisiae deletion strains, locus YIL073C, strain SPO22, hits give low values 1.03 | S. cerevisiae deletion strains, locus YIL125W, strain kgd1, hits give low values 0.986 | S. cerevisiae deletion strains, locus YIR030C, strain dcg1, hits give low values 0.998 | S. cerevisiae deletion strains, locus YJL095W, strain BCK1, hits give low values 1 | S. cerevisiae deletion strains, locus YJL134W, strain LCB3, hits give low values 1.01 | S. cerevisiae deletion strains, locus YJL168C, strain set2, hits give low values 1 | S. cerevisiae deletion strains, locus YJL187C, strain SWE1 (second series), hits give low values 0.968 | S. cerevisiae deletion strains, locus YJR043C, strain POL32, hits give low values 1.05 | S. cerevisiae deletion strains, locus YJR075W, strain HOC1, hits give low values 1.01 | S. cerevisiae deletion strains, locus YKL009W, strain mrt4, hits give low values 0.999 | S. cerevisiae deletion strains, locus YKL068W, hits give low values 0.982 | S. cerevisiae deletion strains, locus YKL085W, strain MDH1 (second series), hits give low values 0.997 | S. cerevisiae deletion strains, locus YKL085W, strain MDH1, hits give low values 0.997 | S. cerevisiae deletion strains, locus YKL190W, strain CNB1, hits give low values 0.989 | S. cerevisiae deletion strains, locus YKR001C, strain vps1, hits give low values 1.01 | S. cerevisiae deletion strains, locus YLR039C, strain RIC1, hits give low values 0.862 | S. cerevisiae deletion strains, locus YLR058C, strain SHM2, hits give low values 0.989 | S. cerevisiae deletion strains, locus YLR102C, strain apc9, hits give low values 0.989 | S. cerevisiae deletion strains, locus YLR262C, strain YPT6, hits give low values 0.806 | S. cerevisiae deletion strains, locus YLR268W, strain sec22, hits give low values 0.965 | S. cerevisiae deletion strains, locus YLR330W, strain CHS5, hits give low values 1 | S. cerevisiae deletion strains, locus YLR342W, strain FKS1 (second series), hits give low values 1.06 | S. cerevisiae deletion strains, locus YLR371W, strain rom2, hits give low values 1.02 | S. cerevisiae deletion strains, locus YLR418C, strain cdc73, hits give low values 0.967 | S. cerevisiae deletion strains, locus YML016C, strain PPZ1, hits give low values 0.998 | S. cerevisiae deletion strains, locus YML032C, strain rad52, hits give low values 1.03 | S. cerevisiae deletion strains, locus YML124C, strain tub3, hits give low values 1 | S. cerevisiae deletion strains, locus YMR078C, strain ctf18, hits give low values 0.994 | S. cerevisiae deletion strains, locus YMR223W, strain ubp8, hits give low values 1.03 | S. cerevisiae deletion strains, locus YMR263W, strain SAP30, hits give low values 0.973 | S. cerevisiae deletion strains, locus YMR307W, strain GAS1, hits give low values 0.976 | S. cerevisiae deletion strains, locus YNL067W, strain RPL9B, hits give low values 0.974 | S. cerevisiae deletion strains, locus YNL128W, strain TEP1, hits give low values 0.949 | S. cerevisiae deletion strains, locus YNL153C, strain GIM3, hits give low values 0.957 | S. cerevisiae deletion strains, locus YNL233W, strain BNI4, hits give low values 0.993 | S. cerevisiae deletion strains, locus YNL250W, strain rad50, hits give low values 0.972 | S. cerevisiae deletion strains, locus YNL271C, strain bni1, hits give low values 0.994 | S. cerevisiae deletion strains, locus YNL298W, strain CLA4, hits give low values 0.968 | S. cerevisiae deletion strains, locus YNL307C, strain MCK1, hits give low values 1.01 | S. cerevisiae deletion strains, locus YNL322C, strain KRE1, hits give low values 0.997 | S. cerevisiae deletion strains, locus YNR052C, strain pop2, hits give low values 1.02 | S. cerevisiae deletion strains, locus YOL006C, strain TOP1, hits give low values 0.956 | S. cerevisiae deletion strains, locus YOL012C, strain htz1 1.15 | S. cerevisiae deletion strains, locus YOL147C, strain pex11, hits give low values 1 | S. cerevisiae deletion strains, locus YOR061W, strain CKA2, hits give low values 0.973 | S. cerevisiae deletion strains, locus YOR069W, strain VPS5, hits give low values 1 | S. cerevisiae deletion strains, locus YOR136W, strain idh2, hits give low values 1.01 | S. cerevisiae deletion strains, locus YOR144C, strain elg1, hits give low values 1 | S. cerevisiae deletion strains, locus YOR184W, strain ser1, hits give low values 1.05 | S. cerevisiae deletion strains, locus YOR316C, strain cot1, hits give low values 0.999 | S. cerevisiae deletion strains, locus YPL055C, strain LGE1, hits give low values 0.946 | S. cerevisiae deletion strains, locus YPL241C, strain CIN2, hits give low values 0.997 | S. cerevisiae deletion strains, locus YPR119W, strain clb2, hits give low values 1 | S. cerevisiae deletion strains, locus YPR141C, strain kar3, hits give low values 0.939 | S. cerevisiae deletion strains, locus YPR163C, strain tif3, hits give low values 1 | S. cerevisiae deletion strains, locus YPR167C, strain met16, hits give low values 0.995 | S. cerevisiae deletion strains, strain wtn01, hits give low values 0.999 | S. cerevisiae strains, strain wild type, hits give low values 0.993

Source: PubChem BioAssay AID1159580 (chemical genetic matrix, 2015)
